Source: PubChem BioAssay (National Center for Advancing Translational Sciences (NCATS))
Sampled rows, rich in hits. Any-hit rate of the full collection: about 10%.
GLS inh – inhibitors of human glutaminase (GLS); GLS enzymatic activity, qHTS titration; Potency, µM (titrated, usually from 45.5 µM), inactives show at the top dose activity change, negative = inhibition, most hits filed as inhibitors; hit rate 0.21% among 410,000; note: % is set by controls: 0 for no effect and ±100 for the full control effect
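Human kidney-isoform GLS in 45 mM KH2PO4 pH 8.2, 0.02% Tween-20, with compound, started with 1mM L-Glutamine (added stock). Glutamate oxidase/HRP/Amplex red coupled fluorescence read at start and after 30 min at RT.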
JMJD2A Tudor – inhibitors of human JMJD2A Tudor domain; O75164; AlphaScreen JMJD2A-Tudor / H3K4me3 peptide binding; Potency, µM (top dose mostly 114 µM), for inactives: top-dose activity change, negative = inhibition, usual class: inhibitors; hit rate 4.4% among 390,000; note: % is set by controls: 0 for no effect and ±100 for the full control effect; nearly all actives have a fitted effect of over 50% in size
HP1b chromo inh – inhibitors of HP1-beta chromodomain binding to methylated histone tails. AlphaScreen HP1-beta / biotin-H3K9me3 peptide binding. hit rate 0.56% among 390,000. Potency, µM (series often up to 114 µM), for inactives: at the top dose activity change, negative = inhibition, hits mostly inhibitors. AID 540317; note: nearly all actives have a fitted effect of over 70% in size
Target sequence (P83916 whole entry, looked up): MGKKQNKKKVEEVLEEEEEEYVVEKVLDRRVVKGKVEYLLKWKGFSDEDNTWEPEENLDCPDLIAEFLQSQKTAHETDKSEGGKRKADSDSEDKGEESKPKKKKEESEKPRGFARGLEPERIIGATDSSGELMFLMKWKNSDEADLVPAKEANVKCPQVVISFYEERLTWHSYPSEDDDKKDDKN
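HP1-beta protein (50 nM final) preincubated 30 min at room temperature with biotinylated H3(1-18)K9me3 peptide (50 nM) in PBS pH 7.4, 0.01% Tween-20, then compound added for 30 min. AlphaScreen streptavidin donor/nickel chelate acceptor beads (10 ug/mL final), 30 min dark, luminescence read.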
G9a inh – G9a (human) methyltransferase inhibition; Q96KQ7; G9a H3K9 monomethylation, AlphaScreen, 2 h; Potency, µM (top dose mostly 102 µM), for inactives: at the highest dose activity, negative = inhibition, hits mostly inhibitors; hit rate 8.8% among 350,000; AID 504332; note: % is set by controls: 0 for no effect and ±100 for the full control effect; nearly all actives have a fitted effect of over 75% in size
Target sequence (Q96KQ7 913-1193 limits assumed): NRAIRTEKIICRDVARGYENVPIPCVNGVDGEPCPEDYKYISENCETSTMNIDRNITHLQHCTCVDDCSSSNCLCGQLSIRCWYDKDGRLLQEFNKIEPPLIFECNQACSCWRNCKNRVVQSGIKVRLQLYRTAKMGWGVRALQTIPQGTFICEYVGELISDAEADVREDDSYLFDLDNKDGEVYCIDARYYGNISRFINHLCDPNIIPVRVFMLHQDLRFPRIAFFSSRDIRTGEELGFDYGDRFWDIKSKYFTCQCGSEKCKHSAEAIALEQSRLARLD
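Step 1: enzyme (final 20 nM) with compound, 15 min RT. Step 2: substrate peptide 500 nM and SAM 20 uM, 2 h RT. Step 3: anti-H3K9me1 antibody and AlphaScreen beads, 10 min, then plate read.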
BAZ2B inh – blocks human BAZ2B; Q9UIF8; AlphaScreen BAZ2B-H3K14Ac peptide displacement; Potency, µM (highest dose often 114 µM), without a hit: at the highest dose activity change, negative = inhibition, hits mostly inhibitors; hit rate 4.4% among 360,000; AID 504333; note: % is set by controls: 0 for no effect and ±100 for the full control effect; nearly all actives have a fitted effect of over 60% in size
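AlphaScreen displacement of biotin-H3(5-23)K14Ac peptide (50 nM final) from BAZ2B (50 nM final) in PBS pH 7.4, 0.01% Tween-20; complex preformed 30 min RT, then compounds (top 110 uM) 30 min RT, beads 20 min dark.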
* marks the source's active call; other numbers are inactive results; u = inconclusive; x = no result shown; [ ] = another dose, or the depositor's remark. Calls come from the whole dose curve; as a rule, active = well fitted curve in the direction sought with a large enough effect; inconclusive = small, poorly fitted or top-dose-only effect, or another doubt; inactive = no such curve, though single readings can be large; an effect the other way counts as inactive or inconclusive. Potency is the fitted concentration of half-maximal effect.

SMILES	GLS inh	JMJD2A Tudor	HP1b chromo inh	G9a inh	BAZ2B inh
COc1ccc(C(=O)Nc2ccc3c(c2)OCCO3)cc1	9%	-5%	13%	4%[59 µM]	-3%
O=C1CCC(=O)N1c1nc2n(n1)C(c1ccccc1)C=C(c1ccc(Br)cc1)N2 (configuration not stated)	1%	u	42%	25µM*	u
CCN1/C(=C/C=C/c2sc3ccccc3[n+]2CC)Sc2ccccc21	9%	-1%	26%	u	14µM*
COc1ccc(C(=O)/C=C/c2ccc(N3CCCCC3)c([N+](=O)[O-])c2)cc1	-2%	11µM*	25µM*	10µM*	4µM*
Cc1cc(=O)n2nc(N3CCCC(C(=O)NC4CCC(C)CC4)C3)sc2n1 (configuration not stated)	-1%	-4%	24%	2%[0.0925 µM]	-2%
COc1ccc2c(c1)c(C(=O)CN1CCN(Cc3ccccc3)CC1)c(C)n2C	-2%	-19%	22%	x	-4%
Cc1nc(C)c(-c2csc(NCc3ccco3)n2)s1	-5%	u	-18%	u	50µM*
CCCNC(=S)N1CCC(NC(=O)C2CCCCC2)CC1	2%	22µM*	u	7%[12.7 µM]	2%
O=C1NC2c3c(Cl)sc(Cl)c3C(=O)C2O1 (configuration not stated)	u	56µM*	-24%	x	x
COc1ccc(C(=O)Nc2ccc(NC(=O)c3cc(OC)c(OC)c(OC)c3)cn2)cc1	-1%	-8%	21%	40µM*	u
Cc1ccc(Nc2c3c(nc4nncn24)CCC3)cc1	6%	6%	61%	1%[59 µM]	-1%
O=C(COc1cccc2ccccc12)NNC(=O)c1cnccn1	16%	-2%	40%	-13%	7%
COc1ccc2c(C)cc(=O)sc2c1	8%	x	x	x	x
Cc1ccc(S(=O)(=O)N2CCN(C(=O)CCOc3ccccc3C)CC2)cc1C	-3%	-5%	23%	-51%	11%
Cc1ccc(S(=O)(=O)N/N=C\c2ccc(C)o2)cc1	-11%	u	5%	u	50µM*
O=C(COC(=O)c1cccc(S(=O)(=O)N2CCN(c3ccccc3)CC2)c1)NCc1ccco1	7%	22µM*	-54%	45µM*	45µM*
O=c1cc(-c2ccccc2)cc(-c2ccccc2)n1CCCO	2%	-20%	13%	16%[2.33 µM]	-3%
CN1CCN(c2oc(-c3ccccc3)nc2S(=O)(=O)c2ccc(Br)cc2)CC1	-3%	56µM*	u	x	35µM*
O=C(CCN1C(=O)/C(=C/c2cccs2)SC1=S)Nc1cccc(C(=O)O)c1	-13%	-29%	-7%	50µM*	50µM*
Cc1cc(C)nc(NNS(=O)(=O)c2ccc(Cl)cc2)n1	17%	u	-5%	x	x
Cc1ccc(SCc2cc(=O)c3c(=O)n(-c4ccccc4)[nH]c3[nH]2)cc1	-1%	u	u	18µM*	28µM*
Cc1c(C(=O)c2cccc(F)c2)c2ccccn2c1CCC#N	-6%	-23%[57.1 µM]	13%	-23%	-17%
Cc1ccc(-c2nc(C)c(CCNC(=O)c3ccco3)s2)cc1	1%	-11%	22%[57 µM]	-5%[59 µM]	0%
COC(=O)C1C(C(=O)OC)C1(c1ccccc1)c1ccccc1 (configuration not stated)	5%	-3%	20%	10%	-13%
O=C(Nc1cc(S(=O)(=O)N2CCOCC2)ccc1N1CCCC1)c1ccc(Cl)cc1	17%	u	u	1.8µM*	-5%
SMILES	GLS inh	JMJD2A Tudor	HP1b chromo inh	G9a inh	BAZ2B inh
O=[N+]([O-])c1ccc(NN=Cc2ccccc2)nc1	21%	-15%	27%	x	x
O=C(NCc1ccc(Cl)cc1)c1cc(-c2ccco2)on1	9%	-10%	17%	-4%	0%
COC(=O)c1c(SCC(=O)Nc2cccc(Cl)c2C)[nH]c2ccccc2c1=O	-9%	-13%	25%	10%[59 µM]	0%
c1ccc(COc2ccc(OCCCN3CCCCC3)cc2)cc1	-1%	40µM*	u	13µM*	u
Cc1c(Cl)c(-c2n[nH]c(=S)n2-c2ccc(F)cc2)nn1C	14%	45µM*	27%	u	-5%
COCCN1C(=O)C(=O)/C(=C(/O)c2ccc(S(=O)(=O)N3CCOCC3)cc2)C1c1cccc(Cl)c1 (configuration not stated)	8%	-16%	32%	4%	-15%
Cc1ccc(-c2nc3ccccn3c2C=O)cc1	-9%	-13%	14%	x	-3%
Cc1noc(C)c1C(=O)N1CCC1(C)C(=O)NS(=O)(=O)c1ccc(Br)cc1 (configuration not stated)	3%	x	x	x	x
O=C1CSC(c2cccc([N+](=O)[O-])c2)N1c1ccccc1 (configuration not stated)	4%	-14%	21%	-2%	-17%
COc1ccc(/C=C/C(=O)Nc2nc(N)n(-c3ccccc3)n2)cc1	-7%	-19%	36%	22%[59 µM]	50µM*
COc1ccc2[nH]c3c(c2c1)[C@@H]1CCN2C(=O)CCC[C@H](C3)[C@H]12	-2%	-22%	11%	32µM*	u
Nc1ccn(-c2ncc(C(F)(F)F)cc2Cl)c(=O)n1	3%	4%[57.1 µM]	42%	25%[12.7 µM]	-17%
Cc1sc(N/N=C/c2ccco2)nc1-c1ccccc1	-1%	u	-20%	u	u
COc1cc(/C=N/NC(=O)c2cccc(NC(=O)c3ccccc3)c2)ccc1O	-2%	-16%	57%	17%	-14%
COc1ccc([C@H]2C[C@@H](n3cc(C4CC4)nn3)[C@H](O)CN2Cc2cccs2)cc1	4%	x	x	x	x
COC(=O)c1cccc(Cn2nc(C)c([N+](=O)[O-])c2C)c1	-12%	50µM*	9%	5%[59 µM]	-15%
CN(CCCOc1ccccc1F)Cc1ccccc1	-3%	20µM*	u	7.9µM*	56µM*
CNC(=O)C(=O)Nc1cc2c3c(c1)C(C)C(=O)N3CCC2 (configuration not stated)	-2%	-2%	30%	1.4µM*	-23%
COc1cccc(CNC(=O)CSc2ccc(-c3ccccn3)nn2)c1	8%	u	21%	-5%	13µM*
CCCCc1cc(=O)oc2c(C)c(OCC(=O)NCC3CCC(C(=O)O)CC3)ccc12 (configuration not stated)	5%	-14%	17%	79µM*	-15%[57.1 µM]
NC(N)=N/N=C/c1ccc2cccc(OCc3ccccc3)c2n1	-6%	u	40%	-35%	-27%
O=C(CSc1nnc(-c2ccco2)o1)c1ccccc1	8%	-24%	-9%	45%[59 µM]	12%
C=CCNC(=O)c1onc(CSc2nc3ccccc3[nH]2)c1C(=O)NCC=C	5%	-26%	13%	56µM*	u
